Laboratory results from PubChem BioAssay.
Active and inactive are the calls of the source.

What was measured:
[1] = tested on: Plasmodium falciparum Sir2 (PF13_0152, Sir2A); assay: Plasmodium falciparum Sir2A binding compounds – biochemical, small-molecule microarray, 635 nm fluorescence, primary screen (AID 1098); conditions: fluorescence 635 nm, higher = more signal;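 further: score merges spot fluorescence intensity with its signal-to-noise ratio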
[2] = probe aDKK1 binding to arrayed compounds – biochemical, biotinylated probe, 635/667 nm fluorescence, primary screen (AID 1099); conditions: small-molecule microarray, higher = more signal;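 further: score merges 667nm spot fluorescence with signal to noise across triplicate slides; reference of the scale not given here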
[3] = probe aCHRDL2 binding to arrayed compounds – biochemical, biotinylated probe, 635/667 nm fluorescence, primary screen (AID 1100); conditions: small-molecule microarray, higher = more signal
[4] = change in splice reporter luminescence, either direction, cell-based, HEK293, spliceosome inhibition project, primary screen (AID 1101); conditions: HEK293 splicing luciferase reporter, 24 h, higher = more signal, called active from +8 up or from −8 down;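 further: HEK293 cells carrying a splicing-competent luciferase reporter gene; test concentration not given here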
[5] = target: Fibroblast growth factor 10 (Homo sapiens) (UniProt O15520); assay: compounds binding fibroblast growth factor 10 – biochemical, small-molecule microarray, 635 nm fluorescence, primary screen (AID 1102); conditions: FGF10 binding, fluorescence 635 nm, higher = more signal
Sequence of Fibroblast growth factor 10 (Homo sapiens) (O15520 whole entry, looked up): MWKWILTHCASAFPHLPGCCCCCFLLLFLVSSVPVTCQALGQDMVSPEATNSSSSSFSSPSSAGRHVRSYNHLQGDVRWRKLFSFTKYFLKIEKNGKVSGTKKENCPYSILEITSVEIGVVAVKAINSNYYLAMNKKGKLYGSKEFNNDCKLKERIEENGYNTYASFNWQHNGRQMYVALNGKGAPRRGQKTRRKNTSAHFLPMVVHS

[6] = tested on: glycogen synthase kinase-3 (GSK3A per assay name; protocol says GSK3B); assay: compounds binding glycogen synthase kinase-3 – biochemical, small-molecule microarray, 635 nm fluorescence, GSK3A, primary screen (AID 1103); conditions: fluorescence 635 nm, higher = more signal; further: the record names both GSK3A and GSK3B
[7] = target: Epidermal growth factor receptor (Homo sapiens) (UniProt P00533); assay: compounds binding epidermal growth factor receptor – biochemical, small-molecule microarray, 635 nm fluorescence, primary screen (AID 1104); conditions: EGFR binding, higher = more signal;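 further: score merges 667 nm emission intensity with spot signal to noise over triplicate slides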
Sequence of Epidermal growth factor receptor (Homo sapiens) (P00533 whole entry, looked up): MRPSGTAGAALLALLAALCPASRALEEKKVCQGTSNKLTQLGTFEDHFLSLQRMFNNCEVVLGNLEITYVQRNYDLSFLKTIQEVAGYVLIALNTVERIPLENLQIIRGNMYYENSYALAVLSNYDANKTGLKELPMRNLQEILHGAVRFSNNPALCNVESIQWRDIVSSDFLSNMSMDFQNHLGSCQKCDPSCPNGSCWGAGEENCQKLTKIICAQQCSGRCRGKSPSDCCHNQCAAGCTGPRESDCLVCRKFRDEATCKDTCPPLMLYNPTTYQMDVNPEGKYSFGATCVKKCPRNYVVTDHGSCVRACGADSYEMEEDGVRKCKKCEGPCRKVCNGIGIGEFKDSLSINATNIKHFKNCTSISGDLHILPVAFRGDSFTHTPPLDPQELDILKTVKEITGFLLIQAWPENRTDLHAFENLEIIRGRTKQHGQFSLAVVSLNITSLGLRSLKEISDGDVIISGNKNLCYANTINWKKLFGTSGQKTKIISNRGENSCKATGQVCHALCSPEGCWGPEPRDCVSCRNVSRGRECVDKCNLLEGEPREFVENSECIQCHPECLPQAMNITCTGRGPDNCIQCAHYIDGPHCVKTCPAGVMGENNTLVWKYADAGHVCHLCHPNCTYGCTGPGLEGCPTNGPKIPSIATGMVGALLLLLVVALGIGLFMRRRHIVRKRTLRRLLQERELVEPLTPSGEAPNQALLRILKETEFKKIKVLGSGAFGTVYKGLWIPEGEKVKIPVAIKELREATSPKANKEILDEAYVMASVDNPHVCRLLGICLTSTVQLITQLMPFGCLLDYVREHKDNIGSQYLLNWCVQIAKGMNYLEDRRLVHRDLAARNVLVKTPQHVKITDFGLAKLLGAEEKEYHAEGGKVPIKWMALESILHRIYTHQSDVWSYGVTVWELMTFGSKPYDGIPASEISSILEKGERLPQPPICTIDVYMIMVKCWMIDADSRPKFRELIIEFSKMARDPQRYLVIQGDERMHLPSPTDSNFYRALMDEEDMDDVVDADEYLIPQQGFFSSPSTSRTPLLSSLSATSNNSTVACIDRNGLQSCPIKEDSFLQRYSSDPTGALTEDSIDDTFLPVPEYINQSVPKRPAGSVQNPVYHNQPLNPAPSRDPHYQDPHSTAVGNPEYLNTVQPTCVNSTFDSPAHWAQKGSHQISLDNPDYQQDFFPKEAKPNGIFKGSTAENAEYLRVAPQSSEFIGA

[8] = target: Follistatin-related protein 3 (Homo sapiens) (UniProt O95633); assay: compounds binding follistatin-related protein 3 – biochemical, small-molecule microarray, 635 nm fluorescence, primary screen (AID 1105); conditions: FSTL3 binding, higher = more signal;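 further: score merges emission near 667 nm and signal to noise per printed spot across three slides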
Sequence of Follistatin-related protein 3 (Homo sapiens) (O95633 whole entry, looked up): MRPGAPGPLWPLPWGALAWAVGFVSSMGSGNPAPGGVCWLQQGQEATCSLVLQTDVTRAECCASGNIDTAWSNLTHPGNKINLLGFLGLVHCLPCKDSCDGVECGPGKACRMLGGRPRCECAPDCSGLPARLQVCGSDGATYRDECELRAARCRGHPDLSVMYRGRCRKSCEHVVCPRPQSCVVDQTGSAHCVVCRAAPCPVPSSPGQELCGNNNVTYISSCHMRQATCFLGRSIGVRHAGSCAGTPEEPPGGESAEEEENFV

[9] = target: Dickkopf-related protein 1 (Homo sapiens) (UniProt O94907); assay: small molecules binding DKK1 protein – biochemical, small-molecule microarray, 635 nm fluorescence scan, primary screen (AID 1106); conditions: higher = more signal;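 further: score merges emission near 667 nm with signal to noise over three replicate slides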
Sequence of Dickkopf-related protein 1 (Homo sapiens) (O94907 whole entry, looked up): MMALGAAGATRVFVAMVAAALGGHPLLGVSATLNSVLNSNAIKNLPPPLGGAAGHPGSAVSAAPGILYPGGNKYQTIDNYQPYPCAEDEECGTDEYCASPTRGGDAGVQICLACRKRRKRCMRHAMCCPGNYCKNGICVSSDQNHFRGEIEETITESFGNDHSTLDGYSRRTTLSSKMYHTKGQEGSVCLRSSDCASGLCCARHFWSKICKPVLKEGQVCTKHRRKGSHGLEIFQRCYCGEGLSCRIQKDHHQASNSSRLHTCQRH

[10] = tested on: Inhibin beta A chain (activin A); assay: small molecules binding activin A – biochemical, small-molecule microarray, 635 nm fluorescence scan, primary screen (AID 1107); conditions: INHBA, higher = more signal;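 further: mouse activin A protein probed at 4.33 µg/mL on printed slides; score merges bound-protein fluorescence near 667 nm with spot signal-to-noise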

SMILES | composite z-score [1] | composite z-score [2] | composite z-score [3] | z-score [4] | composite z-score [5] | composite z-score [6] | composite z-score [7] | composite z-score [8] | composite z-score [9] | composite z-score [10]
C=C(/C(=C/C[C@H](OC(=O)c1ccncc1)c1ccc(CO)o1)c1cc(C(=O)OC)ccc1OC)C(C)C | 0.805 | -0.0125 | -0.0735 | 0.174 (inactive) | 0.909 | 0.851 | 0.0286 | 0.752 | 0.667 | 1.04
C[C@H]1NC(=O)[C@@]23C(=O)N[C@@H](Cc4ccccc4)C2[C@H](C)[C@@]2(C)O[C@H]2C3/C=C/C/C=C\CNC(=O)[C@H](Cc2ccccc2)NC1=O (stereo not given in full) | 1.29 | -0.354 | -0.427 | 0.106 (inactive) | 0.932 | 0.138 | 0.199 | 1.01 | 0.689 | 1.34
CC(C)N1CC=CC23O[C@@H]4C=CCOC(=O)[C@@H]4[C@H]2C(=O)N(CCCO)[C@@H]3C1=O (stereo not given in full) | 1.95 | -0.286 | 0.627 | -3 (inactive) | -0.0827 | 0.0274 | -0.42 | -0.123 | -0.74 | 0.929
COC(=O)[C@@]1(Cc2ccc(F)cc2)[C@H]2c3cc(C(=O)N4CCCC4)n(CCN4CNCC4=O)c3C[C@H]2CN1C(=O)c1ccccc1 | 1.51 | 0.845 | 0.82 | 1.64 (inactive) | -0.142 | 1.26 | -0.472 | 0.131 | -1.29 | 0.781
COCCOC(=O)N1C(=O)[C@@]2(c3cc(C#CCNC(N)=O)ccc31)[C@H](C(=O)N1CCc3cc(OC)c(OC)cc3C1)[C@H]1C(=O)O[C@H](c3ccccc3)[C@H](c3ccccc3)N1[C@@H]2c1ccccc1OCCO | 1.26 | 0.073 | 0.315 | 0.0466 (inactive) | 1.41 | 1.14 | 0.873 | 1.14 | 0.246 | 0.586
CCC(CC)C(O)C1C=CC2C(=O)N(c3ccccc3)C(=O)C2N1Nc1ccc(C(C)C)cc1 (stereo not given) | 1.23 | 0.789 | 0.948 | -0.0169 (inactive) | 0.663 | 1.17 | 0.0407 | 0.932 | -0.0563 | 0.916
C[N+](C)(C)CCCCCCNC(=O)[C@H]1C[C@H]2C(=O)NCC(=O)N2[C@H]1c1ccc(O)cc1 | 1.51 | -0.34 | -0.592 | -0.271 (inactive) | 1.35 | 0.846 | 0.056 | 1.42 | 0.687 | -0.253
C=CCNC(=O)[C@H]1[C@@H]2C(=O)O[C@@H](c3ccccc3)[C@@H](c3ccccc3)N2[C@@H](c2ccc(O)cc2)[C@]12C(=O)Nc1ccc(C#CC3(O)CCCCCC3)cc12 | 1.38 | 0.0898 | 0.105 | 0.558 (inactive) | 0.155 | 0.373 | -0.612 | -0.0182 | 0.0926 | 0.697
O=C(N1CCCCC1)[C@@]1(CCS(=O)(=O)c2ccccc2)COC(c2ccc(OCCCO)cc2)=N1 | 1.38 | 1.12 | 1.21 | 1.74 (inactive) | 0.96 | 1.02 | -0.075 | 0.348 | 0.495 | 1.21
COC(=O)[C@@]1(Cc2ccc(F)cc2)[C@H]2c3cc(C(=O)N(C)C)n(CCc4ccc(O)c(OC)c4)c3C[C@H]2CN1C(=O)c1ccccc1 | 0.0736 | 2.29 | 0.884 | 0.655 (inactive) | 1.05 | 0.776 | 1.45 | 0.62 | 0.399 | 0.366
CC(C)C[C@@H]1NC(=O)[C@@H]2C[C@H](C(=O)NCCCCCN)[C@H](c3ccc(O)cc3)N2C1=O | 0.311 | 0.283 | 0.403 | 0.103 (inactive) | 0.843 | 1.31 | 0.0233 | 1.26 | 0.93 | 0.585
CCOC(=O)C1=CC[C@@H](c2ccccc2C(F)(F)F)N(S(=O)(=O)c2ccc(C)cc2)[C@H]1c1ccc(C#N)cc1 | 0.668 | 0.648 | 0.276 | -0.476 (inactive) | 0.719 | 1.2 | 0.593 | 0.772 | 0.35 | 0.307
COC(=O)c1c2oc(c1C(=O)OC)C(=O)N(C)Cc1cn(nn1)C[C@H](Cc1ccccc1)NC(=O)N[C@H](CO)CC2 | -0.595 | -0.349 | -0.264 | 0.322 (inactive) | -0.591 | -0.94 | -0.694 | -0.269 | -0.316 | -0.0248
COCCOC(=O)N1C(=O)[C@@]2(c3cc(C#CC4=CCCCC4)ccc31)[C@H](c1ccc(OCCO)cc1)N1[C@H](c3ccccc3)[C@H](c3ccccc3)OC(=O)[C@H]1[C@@H]2C(=O)NC[C@H](O)c1ccccc1 | 1.44 | 0.677 | 0.696 | -0.228 (inactive) | 1.35 | 1.31 | 0.933 | 1.49 | 1.32 | 1.29
CO[C@]12C=C(Br)[C@@H](C[C@@H]1c1cccc(C)c1)[C@@]1(CO1)C2=O | 1.53 | -0.306 | -0.284 | -0.258 (inactive) | 0.0635 | -0.207 | -0.14 | 0.261 | 0.0254 | 0.521
CN(C)C(=O)C1N=C(c2ccc(OCCCO)cc2)N(c2ccccc2)O1 (stereo not given) | 1.22 | 0.0309 | -0.0552 | -1.06 (inactive) | 1.5 | 1.13 | 0.662 | 0.739 | 0.726 | -0.319
CC(C)C(CO)N1C(=O)[C@@H]2C3C(=O)OCCC/C=C\[C@H]3OC23C=CCN(C(C)(C)C)C(=O)[C@@H]13 (stereo not given in full) | 1.2 | -0.456 | -0.384 | 0.476 (inactive) | -0.598 | 0.0664 | -0.44 | -0.504 | -0.268 | 1.05
CC(=O)NCCCC[C@@H]1NC(=O)[C@@H]2C[C@H](C(=O)NCCCC[N+](C)(C)C)[C@H](c3ccc(O)cc3)N2C1=O | 1.46 | -0.151 | -0.295 | -1.47 (inactive) | 1.33 | 0.301 | 0.753 | 1.47 | 1.76 | -0.261
Cc1cc(C)cc(N2C(=O)CSC2c2cccc([N+](=O)[O-])c2)c1 (stereo not given) | 1.13 | 0.94 | 0.398 | 1.07 (inactive) | 1.15 | 1.29 | 0.279 | 1.35 | 0.905 | -0.639
CC(=O)NCCCC[C@@H]1NC(=O)[C@H]2C[C@@H](C(=O)NCCCC[N+](C)(C)C)[C@@H](c3cccc(OCCO)c3)N2C1=O | 0.0726 | 0.186 | -0.201 | -0.307 (inactive) | 1.37 | 0.536 | 1.17 | 1.54 | 1.83 | -0.416
Cc1ccc(S[C@]2(C(=O)NCC(F)(F)F)CC(=O)N(Cc3ccccc3C(F)(F)F)[C@@H]2c2ccc(CO)cc2I)cc1 | 1.46 | -0.255 | 0.956 | -0.0164 (inactive) | -1.34 | -1.49 | -1.96 | -1.28 | -1.7 | 0.283
C=C[C@@H](OC)[C@H](OC(=O)Nc1ccc(SC)cc1)c1ccc(O)c(F)c1 | 1.2 | -0.0849 | 0.293 | -1.17 (inactive) | 0.588 | 0.288 | -0.198 | 0.213 | 0.19 | 0.312
O=C1C=C(c2ccccc2)C(=O)c2ccc([C@H]3Oc4ccccc4S(=O)(=O)N4CCC[C@@H]34)cc21 | -0.186 | -0.39 | -0.6 | 0.781 (inactive) | -0.101 | -0.191 | 0.496 | -0.266 | 0.714 | 1.04
CCOC(=O)C1=C[C@@H](c2ccccc2)N(S(=O)(=O)c2ccc(C)cc2)[C@H]1c1ccccc1Cl | 1.9 | 0.379 | -0.229 | 0.328 (inactive) | 1.29 | 1.29 | 0.683 | 1.05 | 0.508 | 0.556
COCCCNC(=O)[C@@]1(Cc2ccccc2N=[N+]=[N-])COC(c2ccc(OCCCO)cc2)=N1 | 0.955 | 0.516 | 1.17 | 0.989 (inactive) | 0.475 | -0.331 | -0.027 | -0.121 | -0.599 | 1.61
Cc1ccc(S[C@]2(C(=O)O)CC(=O)N(C3Cc4ccccc4C3)[C@@H]2c2ccc(CO)cc2)cc1 | 1.02 | 0.526 | 1.08 | 0.2 (inactive) | 0.0926 | -0.775 | -0.846 | -0.946 | -1.69 | 1.19
COCCCNC(=O)[C@@]1(Cc2ccccc2N=[N+]=[N-])N=C(c2ccc(OCCCO)cc2)O[C@H]1c1ccccc1 | 1.55 | 0.231 | 1.01 | 0.181 (inactive) | 0.911 | 1.28 | -0.338 | 0.402 | 0.157 | 1.14
O=C1C[C@@](C(=O)NCCN2CCOCC2)(c2ccc([N+](=O)[O-])cc2)[C@@H](c2ccc(CO)cc2I)N1C1CCCCC1 | 0.979 | -0.0973 | -0.0907 | -0.131 (inactive) | 0.76 | 1.15 | 0.593 | 0.926 | 0.397 | 0.454
COc1ccc([Si](C)(C)[C@H]2[C@H](CCn3cc([C@H](O)c4ccccc4)nn3)O[C@@]3(C(=O)N(Cc4ccc(N5C(=O)c6cccc7cccc5c67)cc4)c4ccccc43)[C@@H]2C)cc1 | 0.93 | 0.0396 | 0.538 | -0.64 (inactive) | 0.324 | -0.509 | -0.775 | -0.617 | -0.858 | -1.13
O=C(CS)NCCCCCNC(=O)[C@@H]1C[C@@H]2C(=O)N3CCC[C@H]3C(=O)N2[C@@H]1c1cccc(OCCO)c1 | 1.47 | -0.137 | 0.468 | 0.501 (inactive) | 0.453 | 0.649 | 0.196 | -0.596 | 0.292 | -0.525
